Experimental data: the supplement of paper PMC12645437, “Orthogonal IMiD-Degron Pairs Induce Selective Protein Degradation in Cells” (ACS Chemical Biology, 2025)
Over roughly 8,300 sequences, “log2 fold change of degron read counts, EGFP-low vs EGFP+ sorted cells (limma voom), compound-induced degradation” has its median near -1.1; the highest 2% begin near 3.2. This excerpt belongs to a sample that is enriched for the highest values.

T1: CRBN, Q96SW2
T1 chain: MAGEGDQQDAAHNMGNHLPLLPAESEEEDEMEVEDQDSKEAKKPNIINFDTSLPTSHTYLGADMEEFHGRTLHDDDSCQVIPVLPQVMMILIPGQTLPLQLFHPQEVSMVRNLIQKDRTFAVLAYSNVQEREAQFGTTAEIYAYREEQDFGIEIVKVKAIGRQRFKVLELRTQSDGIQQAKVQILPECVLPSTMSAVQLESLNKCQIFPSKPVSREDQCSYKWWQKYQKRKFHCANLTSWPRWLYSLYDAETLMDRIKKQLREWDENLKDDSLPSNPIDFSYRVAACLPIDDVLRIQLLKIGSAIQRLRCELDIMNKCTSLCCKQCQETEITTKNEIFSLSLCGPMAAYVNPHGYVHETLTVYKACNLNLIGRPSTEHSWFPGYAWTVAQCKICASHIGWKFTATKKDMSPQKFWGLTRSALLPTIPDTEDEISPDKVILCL


Biological target: T1, CRBN, Q96SW2
Assay: log2 fold change of degron read counts, EGFP-low vs EGFP+ sorted cells (limma voom), compound-induced degradation; higher = more compound-induced degradation of the degron-EGFP fusion; degrons are variants of IKZF1/3 zinc finger 2; compound dose not given here
Details: Jurkat, 18 h
[1] = compound: compound 19 (5-tert-butyl-thalidomide)
[2] = compound: compound 22 (5-morpholino-thalidomide)
[3] = compound: compound 33 (diphenyl IMiD analogue)
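Also: pooled lentiviral library of zinc finger degron-EGFP fusions in mCherry-positive Jurkat cells, FACS-sorted after compound exposure, with degron abundance counted by next-generation sequencing.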

Sequence	log2 fold change of degron read counts [1]	log2 fold change of degron read counts [2]	log2 fold change of degron read counts [3]	log2 fold change of degron read counts (compound: thalidomide)
FDCNICGAQFTQKGNLLRHIKL [46F_47D_49N_50I_52G_53A_54Q_55F_67L_, Q9UKT9]	-0.355	-0.127	-0.237	0.552
FRCEQCGALFTQKGNLLRHIKL [46F_47R_49E_50Q_52G_53A_54L_55F_67L_, Q9UKT9]	-3.49	-2.97	-0.178	-1.64
FRCPICGHTFTQKGNLLRHIKL [46F_47R_49P_50I_52G_53H_54T_55F_67L_, Q9UKT9]	-2.68	-2.91	-2.15	-2.02
FSCEICGRYFTQKGNLLRHIKL [46F_47S_49E_50I_52G_53R_54Y_55F_67L_, Q9UKT9]	-0.304	-1.64	-1.28	-1.44
FDCNICGARFTQKGNLLRHIKL [46F_47D_49N_50I_52G_53A_54R_55F_67L_, Q9UKT9]	1.3	0.634	-0.123	1.24
LFCPICGFMCTQKGNLLRHIKL [46L_47F_49P_50I_52G_53F_54M_55C_67L_, Q9UKT9]	2.71	2.77	2.05	0.947
FQCPICGRDFTQKGNLLRHIKL [46F_47Q_49P_50I_52G_53R_54D_55F_67L_, Q9UKT9]	-1.62	-1.68	0.2	1.58
FECPQCGAVFTQKGNLLRHIKL [46F_47E_49P_50Q_52G_53A_54V_55F_67L_, Q9UKT9]	-2.29	-2.41	0.278	0.0294
FHCPICGADFTQKGNLLRHIKL [46F_47H_49P_50I_52G_53A_54D_55F_67L_, Q9UKT9]	-0.22	-0.857	0.863	-0.761
FGCNICGAPFTQKGNLLRHIKL [46F_47G_49N_50I_52G_53A_54P_55F_67L_, Q9UKT9]	0.653	0.355	0.00441	-0.248
FWCPICGAPFTQKGNLLRHIKL [46F_47W_49P_50I_52G_53A_54P_55F_67L_, Q9UKT9]	3.28	3.35	2.63	1.37
FWCPICGAMFTQKGNLLRHIKL [46F_47W_49P_50I_52G_53A_54M_55F_67L_, Q9UKT9]	2.54	2.77	2	0.329
FWCNICGAPFTQKGNLLRHIKL [46F_47W_49N_50I_52G_53A_54P_55F_67L_, Q9UKT9]	2.88	2.66	1.69	0.25
FGCPICGAPFTQKGNLLRHIKL [46F_47G_49P_50I_52G_53A_54P_55F_67L_, Q9UKT9]	3.74	2.38	1.84	1.66
FHCPICGAPFTQKGNLLRHIKL [46F_47H_49P_50I_52G_53A_54P_55F_67L_, Q9UKT9]	3.64	3.39	2.87	2.28
FTCPICGADFTQKGNLLRHIKL [46F_47T_49P_50I_52G_53A_54D_55F_67L_, Q9UKT9]	-0.0637	1.88	2.02	2.53
FTCPICGHPFTQKGNLLRHIKL [46F_47T_49P_50I_52G_53H_54P_55F_67L_, Q9UKT9]	-1.82	-0.901	0.0444	0.479
FTCPICGAPFTQKGNLLRHIKL [46F_47T_49P_50I_52G_53A_54P_55F_67L_, Q9UKT9]	2.68	3.44	2.65	3.25
FHCDICGAPFTQKGNLLRHIKL [46F_47H_49D_50I_52G_53A_54P_55F_67L_, Q9UKT9]	3.18	2.85	1.67	0.346
FGCPICGADFTQKGNLLRHIKL [46F_47G_49P_50I_52G_53A_54D_55F_67L_, Q9UKT9]	1.78	0.634	1.7	0.267
FICNQCGAMFTQKGNLLRHIKL [46F_47I_49N_50Q_52G_53A_54M_55F_67L_, Q9UKT9]	-2.72	-2.75	-0.507	-1.6
FSCPICGHCFTQKGNLLRHIKL [46F_47S_49P_50I_52G_53H_54C_55F_67L_, Q9UKT9]	-2.27	-2.66	-1.41	-1.81
FLCNICGAHFTQKGNLLRHIKL [46F_47L_49N_50I_52G_53A_54H_55F_67L_, Q9UKT9]	-1.65	-2	-0.489	-0.376
FFCSVCGHTFTQKGNLLRHIKL [46F_47F_49S_50V_52G_53H_54T_55F_67L_, Q9UKT9]	-1.42	-2.35	-2.3	-2.45
FNCNQCGAKFTQKGNLLRHIKL [46F_47N_49N_50Q_52G_53A_54K_55F_67L_, Q9UKT9]	-2.03	-2.67	-2.17	-1.99
FQCNQCGHYFTQKGNLLRHIKL [46F_47Q_49N_50Q_52G_53H_54Y_55F_67L_, Q9UKT9]	-3.07	-2.91	-2.9	-2.48
FYCNQCGATFTQKGNLLRHIKL [46F_47Y_49N_50Q_52G_53A_54T_55F_67L_, Q9UKT9]	-1.8	-0.678	-1.33	-2.43
FHCDQCGAWFTQKGNLLRHIKL [46F_47H_49D_50Q_52G_53A_54W_55F_67L_, Q9UKT9]	-2.39	-3.42	-2.72	-2.68
